From PubChem BioAssay
“And” between values parts separate entries of the source, which are not always exact repeats. Equal entries are not always repeated. The source made the active and inactive calls.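 Rule for the calls: active = response below a set limit, under 55% cells CD8-positive and vesicle-bound, and CD8 cells' 90th-percentile brightness under 279; inactive = the rest.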

Assay: reduced mouse 2C T cell binding to pMHC/ICAM-1 vesicles – MLPCN validation set, flow cytometry, LFA-1/ICAM-1 modulator project, pilot screen (AID 2523);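 for vesicle binding response: mean PE anti-B7-1 fluorescence of CD8+ cells relative to row control; 100% = QL9-loaded vesicles with DMSO vehicle in the same plate row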
Settings: 2C mouse CD8+ T cells, at 7 µM, stronger effect = lower value; double positive events: measured here: CD8+/vesicle+ event percentage

| SMILES | double positive events | vesicle binding response |
| --- | --- | --- |
| COc1cc(NC(=S)NC(=O)c2cccs2)ccc1NC(=O)C(C)C | 66.4% | 265% (inactive) |
| COc1ccc(CCN(C)CCCC(C#N)(c2cc(OC)c(OC)c(OC)c2)C(C)C)cc1OC (stereo not drawn) | 57.7% | 239% (inactive) |
| O=C1C(Cc2c[nH]c3ccccc23)NC(=S)N1Cc1ccccc1 (stereo not drawn) | 67.5% | 132% (inactive) |
| CC(C)(C)C(=O)NC(=S)NNC(=O)c1ccncc1 | 57.3% | 185% (inactive) |
| CCOC(=O)N1CCN(Cc2nc(Cc3cccc(F)c3)no2)CC1 | 64.5% | 171% (inactive) |
| C[C@@H]1C[C@H](Nc2ccccc2)c2ccccc2N1C(=O)c1cccnc1 | 59.5% | 188% (inactive) |
| OC(CCN1CCCC1)(c1ccccc1)C1CCCCC1 (stereo not drawn) | 63.6% | 284% (inactive) |
| Cc1cc(Cl)cc2c1NC(=O)[C@]21[C@@H]2C(=O)N(Cc3ccccc3)C(=O)[C@@H]2[C@@H]2CCCN21 | 63.7% | 154% (inactive) |
| O=C(/C=C/c1ccco1)Nc1ccccc1C(=O)O | 65.9% | 205% (inactive) |
| CC(C)c1ccc(/C=C/C(=O)O)cc1 | 56.5% | 218% (inactive) |
| CCN(CC)CC(=O)Nc1c(C)cccc1C | 65.6% and 64.5% | 12800% (inactive) |
| CC1=C(C)C(=O)C(CCCCC#CCCCC#CCO)=C(C)C1=O | 62.8% | 137% (inactive) |
| COc1cc(C=NCC2OCCc3ccccc32)cc(OC)c1 (stereo not drawn) | 57.8% | 136% (inactive) |
| CN(C)CCCN1c2ccccc2CCc2ccccc21 | 65.8% | 1060% (inactive) |
| COc1ccc2nc(S(=O)Cc3ncc(C)c(OC)c3C)[nH]c2c1 (stereo not drawn) | 60.4% | 131% (inactive) |
| COc1ccc(CNCCC2(C(C)C)CCOC(C)(C)C2)cc1 (stereo not drawn) | 55.9% | 52.5% (inactive) |
| COc1cccc(CN2C(=O)N(C(C)C)C(N(O)C(=O)NC(C)C)C2(C)C)c1OC (stereo not drawn) | 67.3% | 216% (inactive) |
| Cc1ccc(S(=O)(=O)N[C@@H](Cc2ccccc2)C(=O)CCl)cc1 | 59.9% | 101% (inactive) |
| COCCN(CCOC)Cc1c(C)[nH]c2c(C)c(C)ccc2c1=O | 63.2% | 132% (inactive) |
| CCOC(=O)C(NC(=O)CCC(=O)Nc1ccc(S(N)(=O)=O)cc1)C(O)c1ccccc1 (stereo not drawn) | 57.6% | 361% (inactive) |
| Cc1ccccc1N1C(N)=NC(N)=NC1(C)C | 63% | 135% (inactive) |
| CC1Cc2ccccc2N1NC(=O)c1ccc(Cl)c(S(N)(=O)=O)c1 (stereo not drawn) | 41.4% | 19.9% (active) |
| CC1=C(/C=C/C(C)=C/C=C/C(C)=C/C(=O)O)C(C)(C)CCC1 | 62.6% | 194% (inactive) |
| N/C(=N\OC(=O)/C=C/c1ccccc1)c1ccc(Br)cc1 | 65% | 195% (inactive) |
| CCOc1ccc(C(=O)C(C)=O)c(OCC)c1 | 64.3% | 211% (inactive) |
| COc1ccc(C=O)c(OC)c1 | 60.9% | 188% (inactive) |
| CC1=NN(c2ccccc2)C(=O)C1 | 62.5% | 206% (inactive) |
| COCC1CCCN(Cc2cn[nH]c2-c2cc3ccccc3o2)C1 (stereo not drawn) | 63.3% | 181% (inactive) |
| CC1(C)CC(=O)C(C2=NC(C)(C)Cc3ccccc32)=C(O)C1 | 59.3% | 48.2% (inactive) |
